From the supplement of paper PMC10849652
Targets with a hit are over-represented here; the source holds about 8,800 in all. About 0.5% of all pairs of compound and target were hits. A number with no mark means an inactive call.

How the values were obtained:
Experiment in all cases: log2 fold change, soluble protein after heating vs DMSO (PISA); higher = thermal stabilisation; K562 lysate, 10 uM; active = over 0.2 and 3.5 SD of the protein, either way, in both replicates (recomputed)
[1] = compound: Cc1cn(-c2cc(NC(=O)c3ccc(C)c(Nc4nccc(-c5cccnc5)n4)c3)cc(C(F)(F)F)c2)cn1 [nilotinib]
Summary of the method: (§1)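 Pellets of K562 cells were dounce-homogenised in PBS pH 7.4 with 1 mM MgCl2, and the crude extract was held at 1 mg/mL protein for a 30 min treatment with 10 μM compound. Aliquots were heated for 3 min over 48°C-58°C and pooled before NP-40 was added to 0.5% at 4°C. The supernatant from 21,000xg for 90 min was quantified by TMTpro 16plex LC-MS/MS with channel sums equalised. Values are reported from duplicates as log-two fold change in thermal stability relative to solvent controls.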

[2] = compound: Cc1nc(Nc2n[nH]c3c2CN(C(=O)N[C@H](CN(C)C)c2ccccc2)C3(C)C)c2sccc2n1
Summary of the method: as §1

[3] = compound: Cc1nc(Nc2ncc(C(=O)Nc3c(C)cccc3Cl)s2)cc(N2CCN(CCO)CC2)n1 [dasatinib]
Summary of the method: as §1

[4] = compound: Cc1ncc(-c2ccnc(Nc3ccc(S(C)(=O)=O)cc3)n2)n1C(C)C
Summary of the method: as §1

[5] = compound: Cn1cc(-c2ccc3c(c2)CCN3C(=O)Cc2cccc(C(F)(F)F)c2)c2c(N)ncnc21
Summary of the method: as §1

[6] = compound: Cn1cc(CNCC2CCN(c3ncc(C(=O)NO)cn3)CC2)c2ccccc21 [quisinostat]
Summary of the method: as §1

[7] = compound: Cn1cncc1[C@@](N)(c1ccc(Cl)cc1)c1ccc2c(c1)c(-c1cccc(Cl)c1)cc(=O)n2C [tipifarnib]
Summary of the method: as §1

[8] = compound: NC(=O)Nc1cc(-c2cccc(F)c2)sc1C(=O)N[C@H]1CCCNC1
Summary of the method: as §1

[9] = compound: NC(=O)c1cnc(N[C@@H]2CCCC[C@@H]2N)nc1Nc1cccc(-n2nccn2)c1
Summary of the method: as §1

[10] = compound: NC1(c2ccc(-c3nc4ccn5c(=O)[nH]nc5c4cc3-c3ccccc3)cc2)CCC1
Summary of the method: as §1

[11] = compound: NCC(=O)Nc1ccc(-n2nc(C(F)(F)F)cc2-c2ccc3c(ccc4ccccc43)c2)cc1
Summary of the method: as §1

[12] = compound: O=C(CCCCCCC(=O)Nc1ccccc1)NO [vorinostat]
Summary of the method: as §1

[13] = compound: O=C(O)c1ccc2c(c1)nc(Nc1cccc(Cl)c1)c1ccncc12 [silmitasertib]
Summary of the method: as §1

[14] = compound: O=C1NC(=O)C(c2cnc3ccccn23)=C1c1cn2c3c(cc(F)cc13)CN(C(=O)N1CCCCC1)CC2
Summary of the method: as §1

[15] = compound: c1cn2cc(-c3ccc4cn[nH]c4c3)nc(Nc3ccc(N4CCOCC4)cc3)c2n1 [entospletinib]
Summary of the method: as §1

UniProt Q5T447, sequence (Q5T447 whole entry, looked up): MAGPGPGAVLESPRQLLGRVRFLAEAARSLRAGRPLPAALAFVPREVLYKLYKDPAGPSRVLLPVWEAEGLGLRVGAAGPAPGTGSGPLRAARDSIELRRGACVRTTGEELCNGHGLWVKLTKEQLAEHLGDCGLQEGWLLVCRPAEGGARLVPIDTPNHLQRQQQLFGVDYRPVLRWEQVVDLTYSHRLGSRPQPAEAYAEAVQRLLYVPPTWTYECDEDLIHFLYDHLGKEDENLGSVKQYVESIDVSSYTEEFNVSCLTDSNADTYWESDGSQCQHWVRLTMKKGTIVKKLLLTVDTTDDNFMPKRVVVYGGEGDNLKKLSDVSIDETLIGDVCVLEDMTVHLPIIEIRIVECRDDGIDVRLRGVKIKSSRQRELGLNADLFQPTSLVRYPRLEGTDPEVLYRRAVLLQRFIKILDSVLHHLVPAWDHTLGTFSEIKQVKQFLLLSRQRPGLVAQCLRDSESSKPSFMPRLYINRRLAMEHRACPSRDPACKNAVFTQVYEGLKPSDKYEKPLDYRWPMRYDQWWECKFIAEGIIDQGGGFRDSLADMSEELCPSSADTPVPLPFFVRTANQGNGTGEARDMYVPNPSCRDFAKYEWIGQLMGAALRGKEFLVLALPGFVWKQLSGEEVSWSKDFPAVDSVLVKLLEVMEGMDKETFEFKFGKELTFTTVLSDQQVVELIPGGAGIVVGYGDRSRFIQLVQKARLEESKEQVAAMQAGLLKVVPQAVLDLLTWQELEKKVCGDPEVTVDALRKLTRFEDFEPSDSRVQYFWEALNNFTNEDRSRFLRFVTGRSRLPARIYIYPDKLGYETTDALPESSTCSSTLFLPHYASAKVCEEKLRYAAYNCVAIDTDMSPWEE
UniProt Q9Y5Q8, sequence (Q9Y5Q8 whole entry, looked up): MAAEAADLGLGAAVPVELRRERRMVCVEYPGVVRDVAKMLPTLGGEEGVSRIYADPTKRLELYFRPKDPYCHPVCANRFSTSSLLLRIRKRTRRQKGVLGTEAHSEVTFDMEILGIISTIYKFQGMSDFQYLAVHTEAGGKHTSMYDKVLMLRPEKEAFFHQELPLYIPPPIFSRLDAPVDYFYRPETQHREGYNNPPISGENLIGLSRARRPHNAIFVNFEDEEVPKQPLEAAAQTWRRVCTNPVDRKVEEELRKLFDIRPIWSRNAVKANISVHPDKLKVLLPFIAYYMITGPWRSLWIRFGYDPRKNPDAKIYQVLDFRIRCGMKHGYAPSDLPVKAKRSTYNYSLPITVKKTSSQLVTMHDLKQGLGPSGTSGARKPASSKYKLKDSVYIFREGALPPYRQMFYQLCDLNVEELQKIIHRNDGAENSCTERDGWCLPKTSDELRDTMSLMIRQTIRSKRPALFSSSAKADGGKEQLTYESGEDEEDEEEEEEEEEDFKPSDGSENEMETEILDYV
UniProt P23677, sequence (P23677 whole entry, looked up): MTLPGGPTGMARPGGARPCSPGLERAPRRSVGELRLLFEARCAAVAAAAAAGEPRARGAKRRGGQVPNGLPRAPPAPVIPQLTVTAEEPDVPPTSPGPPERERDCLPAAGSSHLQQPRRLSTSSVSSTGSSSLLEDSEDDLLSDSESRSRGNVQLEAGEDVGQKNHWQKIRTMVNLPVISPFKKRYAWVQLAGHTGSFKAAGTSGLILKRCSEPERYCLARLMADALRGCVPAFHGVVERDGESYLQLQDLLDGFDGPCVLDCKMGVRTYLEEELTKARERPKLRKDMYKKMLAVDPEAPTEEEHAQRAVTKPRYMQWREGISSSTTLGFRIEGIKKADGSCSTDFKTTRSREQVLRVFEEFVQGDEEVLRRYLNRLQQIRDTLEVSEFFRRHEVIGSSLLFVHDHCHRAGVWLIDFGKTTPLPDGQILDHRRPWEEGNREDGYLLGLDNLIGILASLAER
UniProt Q99729, sequence (Q99729 whole entry, looked up): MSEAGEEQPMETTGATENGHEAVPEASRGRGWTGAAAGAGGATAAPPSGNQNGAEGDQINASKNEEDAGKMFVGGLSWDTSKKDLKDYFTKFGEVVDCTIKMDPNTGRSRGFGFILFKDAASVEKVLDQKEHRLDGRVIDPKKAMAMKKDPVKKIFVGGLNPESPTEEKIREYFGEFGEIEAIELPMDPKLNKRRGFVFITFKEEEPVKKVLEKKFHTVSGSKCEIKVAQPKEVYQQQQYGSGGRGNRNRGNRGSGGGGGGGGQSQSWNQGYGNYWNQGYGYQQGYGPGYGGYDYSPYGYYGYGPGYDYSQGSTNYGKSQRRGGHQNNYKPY
UniProt P52789, sequence (P52789 whole entry, looked up): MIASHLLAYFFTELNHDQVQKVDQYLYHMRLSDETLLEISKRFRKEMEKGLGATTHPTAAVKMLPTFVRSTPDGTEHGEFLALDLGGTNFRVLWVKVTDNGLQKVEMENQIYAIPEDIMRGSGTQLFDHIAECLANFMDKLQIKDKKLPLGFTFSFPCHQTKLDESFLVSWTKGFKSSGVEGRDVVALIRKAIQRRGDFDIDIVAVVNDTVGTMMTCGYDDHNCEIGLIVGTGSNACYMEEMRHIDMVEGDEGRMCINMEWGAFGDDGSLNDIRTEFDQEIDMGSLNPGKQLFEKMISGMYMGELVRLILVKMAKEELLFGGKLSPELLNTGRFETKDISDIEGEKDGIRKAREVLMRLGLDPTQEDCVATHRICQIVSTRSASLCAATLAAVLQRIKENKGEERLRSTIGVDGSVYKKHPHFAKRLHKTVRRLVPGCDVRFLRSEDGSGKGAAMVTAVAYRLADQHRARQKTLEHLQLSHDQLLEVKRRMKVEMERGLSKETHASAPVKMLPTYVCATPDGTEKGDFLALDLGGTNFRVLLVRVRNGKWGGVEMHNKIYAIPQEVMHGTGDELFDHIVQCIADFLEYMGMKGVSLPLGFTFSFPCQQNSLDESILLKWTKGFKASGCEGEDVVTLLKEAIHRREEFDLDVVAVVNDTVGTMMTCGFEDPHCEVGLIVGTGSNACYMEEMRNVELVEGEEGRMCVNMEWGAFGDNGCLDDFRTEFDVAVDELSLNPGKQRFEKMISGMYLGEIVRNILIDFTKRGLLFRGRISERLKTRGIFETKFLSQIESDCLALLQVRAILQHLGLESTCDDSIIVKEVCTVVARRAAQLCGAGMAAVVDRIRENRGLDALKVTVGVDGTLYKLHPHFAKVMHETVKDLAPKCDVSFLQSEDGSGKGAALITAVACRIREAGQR
UniProt P12081, sequence (P12081 whole entry, looked up): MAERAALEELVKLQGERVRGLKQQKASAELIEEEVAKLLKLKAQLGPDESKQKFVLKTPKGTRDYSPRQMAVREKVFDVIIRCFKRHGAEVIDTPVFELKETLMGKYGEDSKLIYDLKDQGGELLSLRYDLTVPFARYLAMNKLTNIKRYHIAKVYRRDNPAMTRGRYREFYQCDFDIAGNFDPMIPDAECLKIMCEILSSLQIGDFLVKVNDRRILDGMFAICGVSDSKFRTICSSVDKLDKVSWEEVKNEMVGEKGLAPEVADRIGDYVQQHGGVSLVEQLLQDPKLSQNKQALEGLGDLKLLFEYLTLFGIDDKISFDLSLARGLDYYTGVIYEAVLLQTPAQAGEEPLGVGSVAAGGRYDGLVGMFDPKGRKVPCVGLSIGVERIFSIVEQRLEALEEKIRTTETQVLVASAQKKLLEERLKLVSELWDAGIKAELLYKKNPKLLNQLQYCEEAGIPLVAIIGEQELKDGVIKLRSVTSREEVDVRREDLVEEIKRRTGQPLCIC
UniProt Q8WVV9, sequence (Q8WVV9 whole entry, looked up): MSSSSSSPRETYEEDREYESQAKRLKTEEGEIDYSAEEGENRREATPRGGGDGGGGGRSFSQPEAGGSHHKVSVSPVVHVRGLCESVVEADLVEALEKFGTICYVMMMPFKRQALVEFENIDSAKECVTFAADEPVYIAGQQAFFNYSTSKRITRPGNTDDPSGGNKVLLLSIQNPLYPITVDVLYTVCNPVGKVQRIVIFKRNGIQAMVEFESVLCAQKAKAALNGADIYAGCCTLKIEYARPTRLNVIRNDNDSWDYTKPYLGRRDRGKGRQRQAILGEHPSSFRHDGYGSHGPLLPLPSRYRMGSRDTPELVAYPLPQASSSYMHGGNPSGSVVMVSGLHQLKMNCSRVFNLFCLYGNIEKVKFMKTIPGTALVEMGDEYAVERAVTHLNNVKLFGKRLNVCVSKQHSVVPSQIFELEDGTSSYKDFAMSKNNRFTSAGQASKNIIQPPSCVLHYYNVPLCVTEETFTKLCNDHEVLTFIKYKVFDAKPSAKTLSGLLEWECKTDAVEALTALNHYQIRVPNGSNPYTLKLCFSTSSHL
UniProt Q9NVX7, sequence (Q9NVX7 whole entry, looked up): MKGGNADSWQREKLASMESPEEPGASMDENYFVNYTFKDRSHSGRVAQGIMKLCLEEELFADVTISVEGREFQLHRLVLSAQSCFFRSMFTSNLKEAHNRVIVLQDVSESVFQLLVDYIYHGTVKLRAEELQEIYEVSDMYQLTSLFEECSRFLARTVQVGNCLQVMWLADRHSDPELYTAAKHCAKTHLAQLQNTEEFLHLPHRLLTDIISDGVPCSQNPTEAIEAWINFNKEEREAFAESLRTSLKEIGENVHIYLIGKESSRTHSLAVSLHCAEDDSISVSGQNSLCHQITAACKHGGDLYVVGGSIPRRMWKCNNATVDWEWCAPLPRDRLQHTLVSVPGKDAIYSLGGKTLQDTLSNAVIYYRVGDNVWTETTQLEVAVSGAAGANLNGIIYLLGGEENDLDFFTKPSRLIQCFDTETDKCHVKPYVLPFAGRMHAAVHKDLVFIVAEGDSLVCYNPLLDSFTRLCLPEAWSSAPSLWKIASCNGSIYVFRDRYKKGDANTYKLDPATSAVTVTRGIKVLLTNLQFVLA

Target | log2 fold change [1] | log2 fold change [2] | log2 fold change [3] | log2 fold change [4] | log2 fold change [5] | log2 fold change [6] | log2 fold change [7] | log2 fold change [8] | log2 fold change [9] | log2 fold change [10] | log2 fold change [11] | log2 fold change [12] | log2 fold change [13] | log2 fold change [14] | log2 fold change [15]
HNRNPAB isoform 3 (UniProt Q99729) | -0.012 | 0.026 | 0.022 | 0.024 | -0.028 | 0.026 | 0.006 | 0 | -0.005 | 0.012 | 0.067 | 0.189 | -0.01 | 0.008 | -0.019
GTF3C5 isoform 3 (UniProt Q9Y5Q8) | 0.023 | -0.023 | -0.017 | -0.018 | 0.019 | -0.063 | -0.004 | 0.05 | -0.006 | 0.005 | 0.002 | -0.296 (active) | 0.016 | 0.04 | -0.021
HNRNPD isoform 3 (UniProt Q14103) | 0.012 | -0.073 | 0.017 | 0.017 | 0.065 | 0.005 | -0.002 | 0.021 | 0.028 | -0.033 | 0.074 | 0.078 | 0.005 | 0.09 | 0
INPPL1 (UniProt O15357) | -0.007 | -0.001 | -0.031 | -0.02 | 0.035 | 0 | -0.026 | 0.032 | 0.028 | 0.003 | 0.025 | -0.528 (active) | 0.057 | 0.017 | -0.015
HECTD3 (UniProt Q5T447) | -0.004 | 0.041 | -0.016 | -0.012 | 0.006 | 0.026 | 0.059 | 0.05 | 0.003 | 0.056 | -0.015 | -0.253 (active) | 0.109 | -0.02 | 0.022
HDLBP, A0A024R4E5 | -0.011 | 0.006 | -0.038 | 0.014 | 0.015 | -0.076 | 0.001 | 0.018 | -0.002 | -0.022 | 0.009 | -0.427 (active) | -0.013 | 0.004 | 0.009
HNRNPLL (UniProt Q8WVV9) | -0.031 | 0.009 | -0.019 | 0.008 | -0.001 | -0.063 | -0.008 | 0.001 | 0.015 | -0.013 | 0.009 | -0.653 (active) | 0.035 | 0.004 | 0.034
HADHB (UniProt P55084) | 0.052 | -0.028 | -0.026 | 0.022 | 0.066 | -0.064 | 0.028 | -0.122 | -0.076 | 0.073 | 0.047 | -0.199 | -0.033 | 0.269 | 0.063
KBTBD4 isoform 2 (UniProt Q9NVX7) | 0.063 | -0.019 | -0.017 | -0.086 | -0.022 | -0.038 | 0.154 | 0.086 | -0.018 | -0.039 | 0.025 | -0.311 (active) | 0.012 | -0.023 | -0.012
HAUS4 (UniProt Q9H6D7) | 0.03 | -0.05 | -0.052 | 0.016 | 0.052 | -0.065 | -0.021 | 0.053 | 0.014 | -0.012 | -0.022 | -0.255 (active) | 0.045 | -0.017 | -0.018
HK2 (UniProt P52789) | 0.065 | -0.003 | -0.052 | 0 | 0.033 | -0.079 | -0.01 | 0.048 | 0.035 | -0.031 | -0.018 | -0.443 (active) | 0.038 | 0.007 | 0.022
ITPKA (UniProt P23677) | -0.005 | 0.045 | -0.064 | -0.001 | -0.002 | -0.026 | -0.001 | 0.044 | 0.021 | -0.027 | 0.033 | -0.36 (active) | 0.09 | -0.101 | 0.081
IRAK4 (UniProt Q9NWZ3) | -0.115 | 0.065 | 0.051 | -0.012 | 0.023 | -0.066 | -0.044 | 0.413 (active) | 0.028 | 0 | -0.031 | -0.218 | 0.055 | -0.106 | 0.042
HARS (UniProt P12081) | 0.031 | 0.003 | -0.006 | -0.015 | 0.008 | -0.021 | 0.019 | -0.019 | 0.005 | 0.021 | -0.031 | -0.003 | 0.02 | -0.054 | 0.001
GORASP1 (UniProt Q9BQQ3) | 0.011 | -0.02 | -0.019 | 0.034 | 0.048 | 0.034 | -0.006 | -0.071 | 0.177 | -0.11 | -0.041 | -0.01 | 0.067 | -0.018 | -0.09
HACE1 (UniProt Q8IYU2) | -0.027 | 0.043 | -0.154 | 0.035 | -0.084 | 0.061 | -0.175 | 0.181 | 0.028 | -0.02 | 0.183 | -0.126 | -0.002 | 0.084 | 0.012
KEAP1 (UniProt Q14145) | -0.01 | 0.01 | -0.023 | -0.014 | -0.044 | -0.078 | -0.02 | 0.011 | 0.022 | -0.002 | -0.019 | -0.262 (active) | -0.008 | -0.022 | 0.001
